Experimental findings from PubChem BioAssay (NCATS) are described below.

In experiment [1] the target is Alpha-galactosidase A (Homo sapiens) (UniProt P06280). Kind of experiment: Counterscreen for Glucocerebrosidase Inhibitors: qHTS Assay for Human alpha-Galactosidase at pH 4.5 (AID 992). Further: 0% is about no effect. Summed up:
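Quantitative HTS: compounds tested from 0.7 nM up to 77 uM against 2 nM enzyme with 80 uM 4-MU alpha-D-galactopyranoside. The 20 min room-temperature reaction is stopped with 1M NaOH/1M glycine, pH 10.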

The target in experiment [2] is alpha-glucosidase (Oryza sativa, rice) (UniProt Q653V4). Kind of experiment: Counterscreen for Glucocerebrosidase Inhibitors: qHTS Assay for Rice alpha-Glucosidase at pH 5.0 (AID 997).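 Further: 0% = full activity with enzyme and -100% = basal without enzyme.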 The method in brief:
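Rice alpha-glucosidase (4 nM final) with 400 uM 4-methylumbelliferyl-alpha-D-glucopyranoside in citrate buffer pH 5.0, 20 min at room temperature, stopped at pH 10; fluorescence 365/440 nm, compounds 0.7 nM–77 uM, AC50 from Hill fits.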

Experiment [3] can be described thus: qHTS Assay for Lipid Storage Modulators (AID 1519; calls by dose curve; on activity change, negative = inhibition: on the % scale 0 is the no-effect control and ±100 the full control effect). The settings on record: Drosophila S3 cells, BODIPY lipid droplet/cell ratio, laser cytometry, cells loaded with oleic acid. The method in brief:
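Cells seeded at 5,000 per well were treated with compounds over a concentration series and loaded with oleic acid (400 uM, as added). Lipid droplet fluorescence (488 nm excitation, 500-530 nm channel) was read by laser-scanning cytometry and normalized to 20 uM Triacsin C.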

Experiment [4] in a line: Cell Viability - LYMP2-020 (AID 986).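 Further: plate controls were DMSO only for no effect and tetraoctylammonium bromide at 92 µM for full effect; nearly all actives have a fitted effect of over 55% in size.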 The method in brief:
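Human lymphoblastoid LYMP2-020 cells (2500/well) preincubated 5 h at 37 C, then treated 24 h at 37 C. Viability measured as intracellular ATP by CellTiter-Glo luminescence after 30 min at room temperature; AC50 from Hill fits.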

The nature of experiment [5]: Cell Viability - LYMP2-022 (AID 987).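 Further: 0% = DMSO alone and full effect = tetraoctylammonium bromide at 92 µM; nearly all actives have a fitted effect of over 55% in size.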 Summed up: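 LYMP2-022 lymphoblastoid cells (2500/well, complete medium) were treated with compounds for 24 hours at 37 C; intracellular ATP was then read by CellTiter-Glo luminescence after 30 min at room temperature. AC50 values were derived from Hill-equation fits.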
The nature of experiment [6]: Cell Viability - LYMP2-024 (AID 988).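 Further: plate controls were DMSO only for no effect and 92 µM tetraoctylammonium bromide for full effect; nearly all actives have a fitted effect of over 60% in size.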 Summed up:
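Human lymphoblastoid LYMP2-024 cells (2500/well) rested 5 hr, then treated with compound for 24 hr at 37 C in complete medium. Viability was measured as intracellular ATP by CellTiter-Glo luminescence. AC50 values came from Hill-equation fits.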

A short description of experiment [7]: Cell Viability - LYMP2-026 (AID 989). Further: on the % scale 0 is the no-effect control and ±100 the full control effect; nearly all actives have a fitted effect of over 50% in size. The method in brief: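 Human lymphoblastoid LYMP2-026 cells, 2500/well, exposed to compound 24 h at 37 C in complete medium. Viability as intracellular ATP by CellTiter-Glo luminescence; AC50 from Hill fits of qHTS concentration-response.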
The nature of experiment [8]: Cell Viability - LYMP1-002 - Assay at 24 hr (AID 993). Further: on the % scale 0 is the no-effect control and ±100 the full control effect. The method in brief:
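Human lymphoblastoid LYMP1-002 cells (2500/well) treated 24 h at 37 °C; viability as intracellular ATP by CellTiter-Glo luminescence. Tetraoctylammonium bromide as positive control; AC50 from Hill-equation fits of qHTS concentration-response.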

A short description of experiment [9]: Cell Viability - LYMP1-002 - Assay at 40 hr (AID 994).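 Further: 0% = DMSO only and full inhibition = 92 µM tetraoctylammonium bromide; nearly all actives have a fitted effect of over 60% in size.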 Summed up:
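LYMP1-002 human lymphoblastoid cells (2500/well, complete medium) were treated with compounds for 40 hr at 37 C. Intracellular ATP was measured by CellTiter-Glo luminescence, and AC50 values came from Hill-equation fits of concentration-response data; tetraoctylammonium bromide was the positive control.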

Where [10] appears, read: measured here: cell count channel max response.
Setting [11] is: measured here: lipid channel max response.

Several values for one entry are separate records, joined by “and”; a condition that tells them apart may be missing. Equal entries are not always repeated. Records with an inconclusive call do not appear. Activity calls are given as the source filed them. Unless noted, the call rests on the fitted dose curve; in most records, active means well fitted curve in the direction sought with a large enough effect; inconclusive means small, poorly fitted or top-dose-only effect, or another doubt; inactive means no such curve, though single readings can be large; an effect the other way counts as inactive or inconclusive.

Sequence of Alpha-galactosidase A (Homo sapiens) (P06280 whole entry, looked up): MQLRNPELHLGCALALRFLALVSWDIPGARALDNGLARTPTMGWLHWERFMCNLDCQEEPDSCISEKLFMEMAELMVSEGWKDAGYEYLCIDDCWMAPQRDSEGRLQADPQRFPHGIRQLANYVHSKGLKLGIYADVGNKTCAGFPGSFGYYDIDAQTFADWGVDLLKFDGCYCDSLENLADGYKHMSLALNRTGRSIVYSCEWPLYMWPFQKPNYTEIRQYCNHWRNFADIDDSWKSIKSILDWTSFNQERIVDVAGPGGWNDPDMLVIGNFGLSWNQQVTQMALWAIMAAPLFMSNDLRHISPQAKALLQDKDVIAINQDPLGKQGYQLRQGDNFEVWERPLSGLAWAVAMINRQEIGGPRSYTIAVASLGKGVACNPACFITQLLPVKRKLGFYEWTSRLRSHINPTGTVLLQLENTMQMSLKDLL

For `O=C(c1ccc(OCCN2CCCCC2)cc1)c1c(-c2ccc(O)cc2)sc2cc(O)ccc12`, the result in experiment [1] and in experiment [2] was inactive. Moreover, the activity change, negative = inhibition in experiment [3] (at 25.7 µM (top of the series)) is -1.98% (inactive); in experiment [3] (at 57.5 µM (top of the series)) it was 1.97% (inactive). For the same compound, the max response in experiment [3] (setting [10]) was -4.67% and -13.2%; in experiment [3] (setting [11]), -4.93% and -10.5%.

As to `NS(=O)(=O)c1cc2c(cc1Cl)NCNS2(=O)=O`, the call in experiment [4], in experiment [5], in experiment [6], in experiment [7], in [1] and in experiment [8] was inactive. Moreover, the outcome in experiment [2] was inactive. Also, the Potency entry in experiment [9] was “inactive”. For the same compound, the activity change, negative = inhibition in [3] (at 25.7 µM (top of the series)) is 0.69% (inactive); in [3] (at 57.5 µM (top of the series)), 7.4% (inactive). The max response in [3] (setting [10]) was -3.42% and 12.6%; in experiment [3] (setting [11]) it was -4.41% and 24.1%.

Regarding `COC(=O)Nc1nc2ccc(C(=O)c3cccs3)cc2[nH]1`, the call in [1] and in experiment [2] was inactive. Further, the values for the activity change, negative = inhibition in experiment [3] (at 25.7 µM (top of the series)) and in [3] (at 57.5 µM (top of the series)) were -7.22% (inactive) and 1.19% (inactive), respectively. In addition, the max response in experiment [3] (setting [10]) is -4.31% and 9.27%; in [3] (setting [11]) it was -12.3% and 9.44%.

`O=c1c(-c2ccc(O)cc2)coc2cc(O)cc(O)c12`: the compound was called inactive in experiment [4], in experiment [5], in [6], in experiment [7], in experiment [1] and in [8]. Moreover, the outcome in [2] was inactive. The Potency entry in [9] was “inactive”. Further, the activity change, negative = inhibition in experiment [3] (at 57.5 µM (top of the series)) was -6.97% (inactive). In addition, the figures for the max response in experiment [3] (setting [10]) and in experiment [3] (setting [11]) were 15.5% and 9.16%, respectively.

Take `CNCCCC12CCC(c3ccccc31)c1ccccc12`: the compound was classed as inactive in experiment [1] and in [2]. The activity change, negative = inhibition in experiment [3] (at 25.7 µM (top of the series)) was -2.57% (inactive); in experiment [3] (at 57.5 µM (top of the series)), -1.14% (inactive) and 2.05% (inactive). Besides, the max response was -12.7% and 1.78% and 3.8% in experiment [3] (setting [10]); -13.9% and 1.75% and 6.48% in experiment [3] (setting [11]).

Regarding `CCC1(c2ccccc2)C(=O)NCNC1=O`, the compound was classed as inactive in [4], in [5], in [6], in experiment [7], in experiment [1] and in [8]. The outcome in [2] was inactive. In experiment [9], the Potency result was “inactive”. Also, the activity change, negative = inhibition was -1.4% (inactive) in experiment [3] (at 25.7 µM (top of the series)); 0.988% (inactive) and 9.51% (inactive) in experiment [3] (at 57.5 µM (top of the series)). Besides, the max response in experiment [3] (setting [10]) was 4.93% and -20.9% and 16.1%; in [3] (setting [11]), 2.59% and -19% and 28.8%.

Consider `CN1CCN(CCCN2c3ccccc3Sc3ccc(Cl)cc32)CC1`, for which the compound was classed as inactive in [1] and in experiment [2]. Also, the values for the activity change, negative = inhibition in [3] (at 25.7 µM (top of the series)) and in [3] (at 57.5 µM (top of the series)) were -2.25% (inactive) and 2.24% (inactive), respectively. Further, the max response in experiment [3] (setting [10]) was -2.79% and -1.33%; in experiment [3] (setting [11]) it was -5.2% and 2.08%.

With `Cc1cc(C(C)(C)C)c(O)c(C)c1CC1=NCCN1`, the compound was classed as inactive in experiment [1] and in experiment [2]. Further, the activity change, negative = inhibition in experiment [3] (at 25.7 µM (top of the series)) is -3.48% (inactive); in experiment [3] (at 57.5 µM (top of the series)) it was -2.77% (inactive) and 10.3% (inactive). Also, the max response is -11.5% and -13.2% and 34.1% in [3] (setting [10]); -16% and -15.4% and 53.3% in [3] (setting [11]).

As for `CN(C)CCOC(c1ccccc1)c1ccccc1`, the call in experiment [1] and in [2] was inactive. The activity change, negative = inhibition in [3] (at 25.7 µM (top of the series)) is -4.2% (inactive); in experiment [3] (at 57.5 µM (top of the series)), 0.806% (inactive). In addition, the max response is -10.1% and 40.8% in [3] (setting [10]); -13% and 41% in experiment [3] (setting [11]).

For `O=C(CCCN1CCC(O)(c2ccc(Cl)cc2)CC1)c1ccc(F)cc1`, the compound was classed as inactive in experiment [1] and in experiment [2]. In addition, the activity change, negative = inhibition in [3] (at 25.7 µM (top of the series)) is 0.51% (inactive); in [3] (at 57.5 µM (top of the series)) it was 7.71% (inactive). Moreover, the max response is -8.83% and 9.42% in experiment [3] (setting [10]); -10.1% and 21.7% in experiment [3] (setting [11]).
